Drawing on PubChem BioAssay, this text covers composite z-score and z-score for twelve compounds.

Active and inactive are the calls of the source.

The test system of test [1] is Plasmodium falciparum Sir2 (PF13_0152, Sir2A). Put plainly: Plasmodium falciparum Sir2A binding compounds – biochemical, small-molecule microarray, 635 nm fluorescence, primary screen (AID 1098).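 Also: score merges spot fluorescence intensity with its signal-to-noise ratio.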 Particulars: fluorescence 635 nm, higher = more signal.
The nature of test [2]: probe aDKK1 binding to arrayed compounds – biochemical, biotinylated probe, 635/667 nm fluorescence, primary screen (AID 1099).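 Also: score merges 667nm spot fluorescence with signal to noise across triplicate slides; reference of the scale not given here.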 Conditions: small-molecule microarray, higher = more signal.
Test [3] in a line: probe aCHRDL2 binding to arrayed compounds – biochemical, biotinylated probe, 635/667 nm fluorescence, primary screen (AID 1100). Particulars: small-molecule microarray, higher = more signal.
Test [4] in a line: change in splice reporter luminescence, either direction, cell-based, HEK293, spliceosome inhibition project, primary screen (AID 1101).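 Also: HEK293 cells carrying a splicing-competent luciferase reporter gene; test concentration not given here.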 Particulars: HEK293 splicing luciferase reporter, 24 h, higher = more signal, called active from +8 up or from −8 down. (A reporter such as luciferase makes a cellular process visible.)
Test [5] has as its target Fibroblast growth factor 10 (Homo sapiens) (UniProt O15520). In words: compounds binding fibroblast growth factor 10 – biochemical, small-molecule microarray, 635 nm fluorescence, primary screen (AID 1102). Particulars: FGF10 binding, fluorescence 635 nm, higher = more signal.
Test [6] deals with glycogen synthase kinase-3 (GSK3A per assay name; protocol says GSK3B). Put plainly: compounds binding glycogen synthase kinase-3 – biochemical, small-molecule microarray, 635 nm fluorescence, GSK3A, primary screen (AID 1103). Also: the record names both GSK3A and GSK3B. Conditions: fluorescence 635 nm, higher = more signal.
For test [7], the target named is Epidermal growth factor receptor (Homo sapiens) (UniProt P00533). Put plainly: compounds binding epidermal growth factor receptor – biochemical, small-molecule microarray, 635 nm fluorescence, primary screen (AID 1104).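 Also: score merges 667 nm emission intensity with spot signal to noise over triplicate slides.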 Particulars: EGFR binding, higher = more signal.
Chain of Epidermal growth factor receptor (Homo sapiens) (P00533 whole entry, looked up): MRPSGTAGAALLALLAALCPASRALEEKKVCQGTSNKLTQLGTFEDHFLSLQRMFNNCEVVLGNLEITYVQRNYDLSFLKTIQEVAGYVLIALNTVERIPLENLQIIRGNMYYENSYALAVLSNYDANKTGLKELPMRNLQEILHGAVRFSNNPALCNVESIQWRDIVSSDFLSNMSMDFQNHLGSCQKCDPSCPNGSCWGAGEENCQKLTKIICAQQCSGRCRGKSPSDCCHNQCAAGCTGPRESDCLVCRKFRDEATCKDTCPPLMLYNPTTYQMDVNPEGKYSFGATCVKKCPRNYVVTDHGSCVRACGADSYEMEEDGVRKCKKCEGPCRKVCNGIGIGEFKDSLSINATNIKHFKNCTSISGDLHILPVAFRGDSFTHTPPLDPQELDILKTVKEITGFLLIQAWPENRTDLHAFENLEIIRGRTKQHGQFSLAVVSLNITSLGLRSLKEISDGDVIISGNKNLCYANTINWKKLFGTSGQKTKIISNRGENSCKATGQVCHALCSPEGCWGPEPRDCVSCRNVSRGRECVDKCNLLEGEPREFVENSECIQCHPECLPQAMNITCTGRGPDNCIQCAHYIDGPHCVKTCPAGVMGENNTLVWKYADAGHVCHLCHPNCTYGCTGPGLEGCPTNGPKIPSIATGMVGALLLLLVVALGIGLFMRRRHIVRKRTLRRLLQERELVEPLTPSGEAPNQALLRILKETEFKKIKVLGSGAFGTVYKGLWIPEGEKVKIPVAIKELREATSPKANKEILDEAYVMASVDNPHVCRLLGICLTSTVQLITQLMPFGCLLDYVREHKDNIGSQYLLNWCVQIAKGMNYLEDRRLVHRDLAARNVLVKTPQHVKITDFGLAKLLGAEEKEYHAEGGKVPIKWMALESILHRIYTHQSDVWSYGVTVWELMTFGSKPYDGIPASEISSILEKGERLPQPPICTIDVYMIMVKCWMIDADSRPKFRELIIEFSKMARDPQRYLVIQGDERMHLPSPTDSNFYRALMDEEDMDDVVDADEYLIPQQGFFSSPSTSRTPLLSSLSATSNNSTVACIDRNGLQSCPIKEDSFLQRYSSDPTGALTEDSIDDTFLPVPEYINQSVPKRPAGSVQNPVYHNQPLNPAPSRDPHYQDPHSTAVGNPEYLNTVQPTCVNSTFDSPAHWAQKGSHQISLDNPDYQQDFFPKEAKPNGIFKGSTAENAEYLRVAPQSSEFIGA
The target in test [8] is Follistatin-related protein 3 (Homo sapiens) (UniProt O95633). Put plainly: compounds binding follistatin-related protein 3 – biochemical, small-molecule microarray, 635 nm fluorescence, primary screen (AID 1105).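 Also: score merges emission near 667 nm and signal to noise per printed spot across three slides.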 Particulars: FSTL3 binding, higher = more signal.
Chain of Follistatin-related protein 3 (Homo sapiens) (O95633 whole entry, looked up): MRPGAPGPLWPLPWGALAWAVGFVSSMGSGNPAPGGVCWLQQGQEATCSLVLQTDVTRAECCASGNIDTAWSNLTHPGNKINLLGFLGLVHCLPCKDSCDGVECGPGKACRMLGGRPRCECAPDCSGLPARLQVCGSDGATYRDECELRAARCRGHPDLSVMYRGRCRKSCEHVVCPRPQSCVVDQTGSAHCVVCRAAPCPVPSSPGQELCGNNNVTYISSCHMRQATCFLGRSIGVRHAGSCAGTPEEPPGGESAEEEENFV
The target of test [9] is Dickkopf-related protein 1 (Homo sapiens) (UniProt O94907). In words: small molecules binding DKK1 protein – biochemical, small-molecule microarray, 635 nm fluorescence scan, primary screen (AID 1106).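 Also: score merges emission near 667 nm with signal to noise over three replicate slides.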 Particulars: higher = more signal.
Chain of Dickkopf-related protein 1 (Homo sapiens) (O94907 whole entry, looked up): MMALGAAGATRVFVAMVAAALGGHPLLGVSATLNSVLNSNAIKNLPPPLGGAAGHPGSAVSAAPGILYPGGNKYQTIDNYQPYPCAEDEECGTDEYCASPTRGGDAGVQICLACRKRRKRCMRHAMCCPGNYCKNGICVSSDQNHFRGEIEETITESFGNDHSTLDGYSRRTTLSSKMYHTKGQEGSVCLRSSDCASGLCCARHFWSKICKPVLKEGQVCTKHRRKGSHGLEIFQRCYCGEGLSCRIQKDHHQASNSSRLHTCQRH
For test [10], the system named is Inhibin beta A chain (activin A). In words: small molecules binding activin A – biochemical, small-molecule microarray, 635 nm fluorescence scan, primary screen (AID 1107).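 Also: mouse activin A protein probed at 4.33 µg/mL on printed slides; score merges bound-protein fluorescence near 667 nm with spot signal-to-noise.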 Particulars: INHBA, higher = more signal.

Chain of Fibroblast growth factor 10 (Homo sapiens) (O15520 whole entry, looked up): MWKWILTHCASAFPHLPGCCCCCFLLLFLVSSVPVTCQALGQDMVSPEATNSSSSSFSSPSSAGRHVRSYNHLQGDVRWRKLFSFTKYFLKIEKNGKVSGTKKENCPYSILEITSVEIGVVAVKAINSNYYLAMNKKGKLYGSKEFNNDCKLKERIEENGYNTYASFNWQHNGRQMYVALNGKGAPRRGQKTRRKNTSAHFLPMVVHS

`COC(=O)[C@H](CCSC)NC(=O)CC=C[C@@H](C)CO`: the composite z-score is -0.0481 in [1]; -0.34 in test [2]; -1.47 in test [3]; 1.26 in test [5]; 1.28 in test [6]; 1.53 in test [7]. Moreover, the results for the composite z-score in [8], in [9] and in test [10] were 1.46, 1.97 and -1.91, respectively. In addition, the z-score in [4] is -0.0982 (inactive).
With `CO[C@H]1COC(=O)CCC[C@H](C)[C@@H](OC)COC(=O)CC=C[C@@H]1C`, the composite z-score in test [1] was 0.981; in test [2] it was -0.26; in test [3] it was -0.811; in [5] it was 0.267; in test [6] it was 0.278; in test [7], 0.711. For the same compound, the composite z-score in test [8] amounted to 0.319; in test [9], 0.846; in [10], 0.691. Besides, the z-score in test [4] is -1.05 (inactive).
Turning to `CCc1cc2c(nc1CC)CCN(CCC(C)=NOC[C@@H](C)[C@H](OCc1ccccc1)C(C)C)C2`, the composite z-score in [1] is -0.482; in [2] it was -0.375; in test [3], -0.244; in test [5] it was -1.58; in test [6] it was -1.04; in [7], -0.812. The composite z-score in test [8] was -1.28; in [9], -1.06; in test [10] it was -0.187. Also, in [4], the z-score is -1.3 (inactive).
In the case of `O=C1C2=CC[C@H]3C(=O)N(Cc4ccccc4)C(=O)[C@H]3[C@H]2[C@H](O)[C@@H]2O[C@H]12`, the composite z-score in test [1] is 1.47; in test [2], -0.211; in [3] it was -0.417; in test [5], 0.0121; in [6], -0.569; in test [7], 0.41. Besides, the composite z-score in [8] is -0.1; in test [9] it was 0.245; in [10] it was -0.0664. Further, the z-score in test [4] was 6.91 (inactive).
Consider `CC(C)CON=C1C[C@@H](O)[C@@H](O)[C@@H]2[C@@H]3C(=O)N(c4ccc(F)cc4F)C(=O)[C@@H]3CC[C@@H]12`, for which the composite z-score is 0.622 in [1]; -0.153 in [2]; -0.462 in test [3]; 0.585 in test [5]; 0.598 in [6]; 0.321 in [7]. In addition, the values for the composite z-score in test [8], in [9] and in [10] were 0.598, 0.289 and -0.287, respectively. Besides, in [4], the z-score is -0.817 (inactive).
With `COC(=O)[C@H](C)NC(=O)CCC1CC(OC(=O)NCc2ccc3c(c2)OCO3)CC2(CCCC(COC(=O)NCc3ccccc3)O2)O1` (stereo not given in full), the composite z-score in [1] was 0.343; in [2], -0.172; in test [3], -0.612; in [5] it was 0.894; in [6], 0.821; in test [7] it was 0.293. In addition, the composite z-score in [8] was 0.832; in [9], 0.893; in test [10], -0.0611. Moreover, the z-score in test [4] is -0.66 (inactive).
`C[C@H]1CC[C@@H](C(=O)O)N[C@@H]1c1ccc(C#Cc2ccccc2)cc1`: the composite z-score is 0.194 in test [1]; 0.0274 in test [2]; -0.273 in test [3]; 1.24 in test [5]; 1.1 in test [6]; 0.935 in test [7]. For the same compound, the composite z-score is 1.31 in [8], 1.07 in test [9] and 1.01 in test [10]. Also, in test [4], the z-score was 0.29 (inactive).
`CCC1=NOC(CCC2CC(OC(=O)NCc3cccc4c3OCO4)CC3(CCCC(COC(=O)NCCc4ccc(Cl)cc4)O3)O2)C1` (stereo not given): the composite z-score in test [1] is 0.354; in [2], -0.0936; in test [3], -0.341; in test [5] it was 1.41; in test [6], 0.173; in test [7], -0.0917. For the same compound, the composite z-score in [8] amounted to 0.147; in test [9], 0.119; in [10], 0.0081. Also, in [4], the z-score was 0.116 (inactive).
Take `COCC#Cc1ccc([C@@H]2N[C@H](C(=O)O)CC[C@H]2C)cc1`: the composite z-score in test [1] was -0.331; in [2] it was 0.159; in test [3], -0.0016; in test [5], 0.129; in [6] it was 0.223; in test [7], 0.362. Moreover, the composite z-score is 0.246 in test [8], 0.302 in test [9] and 0.784 in test [10]. For the same compound, in [4], the z-score is -1.63 (inactive).
Regarding `CCCNC(=O)OC[C@H]1O[C@H](CCON=C2C[C@@H](O)[C@@H](O)[C@@H]3[C@@H]4C(=O)N(CC)C(=O)[C@@H]4CC[C@@H]23)C=C[C@@H]1Oc1ccc(OC)cc1`, the composite z-score was 0.874 in test [1]; -0.04 in [2]; -0.39 in [3]; 0.55 in test [5]; 1.05 in test [6]; 0.611 in test [7]. In addition, the results for the composite z-score in [8], in [9] and in test [10] were 1.07, 1.35 and 0.157, respectively. Further, in test [4], the z-score was 0.264 (inactive).
As for `CCN1C(=O)[C@H]2[C@H]3[C@H](O)[C@H](O)CC(=NO[C@@H]4O[C@H](COC(C)=O)[C@@H](OC(C)=O)[C@H](OC(C)=O)[C@H]4OC(C)=O)[C@@H]3CC[C@H]2C1=O`, the composite z-score in test [1] was 0.579; in [2] it was 0.0594; in [3] it was -0.601; in test [5], 0.868; in test [6] it was 0.612; in test [7] it was 0.591. Moreover, the results for the composite z-score in [8], in test [9] and in test [10] were 1.11, 0.735 and -0.371, respectively. Also, the z-score in [4] is 0.5 (inactive).
`C[C@H]1CC[C@H]2C(=O)N[C@H](Cc3ccccc3)C(=O)N2[C@@H]1c1ccccc1`: the composite z-score is -0.427 in [1]; 0.176 in test [2]; -0.225 in [3]; 0.136 in [5]; -0.0595 in [6]; 0.353 in test [7]. Besides, the composite z-score came to 0.185 in test [8], 0.768 in test [9] and 0.595 in [10]. The z-score in [4] is -0.0985 (inactive).
